Assay results from PubChem BioAssay.
Several values for one entry are separate records, joined by “and”; a condition that tells them apart may be missing. Equal values may be shown once. Activity calls are given as the source filed them.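 Rule for the calls, unless noted: active = thallium flux through the channel raised or lowered by more than 3 SD from vehicle-only wells, actives on both sides; inactive = the rest.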

How the values were obtained:
[1] = liver-stage malaria parasite growth inhibition, primary screen, cell-based, HepG2, luciferase luminescence, HepG2 viability (AID 624349; in the data active = parasite load remaining mostly below about 12%, no sharp cut-off; inactive = mostly above about 10%;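 note: 100% = mean of DMSO negative control wells on the same plate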); settings: P. berghei liver stage in HepG2, luciferase luminescence, concentration not given here; parasite load remaining: stronger effect = lower value; viability: measured here: HepG2 viability without parasites
[2] = Cy5 fluorescence interference with SSB-bound oligo, artefact control for HCV NS3 helicase inhibitor project, biochemical, NIH Clinical Collection, E. coli SSB (AID 743268; call rule not given here)
[3] = test system: Hepatitis C virus NS3 helicase; assay: HCV NS3 helicase inhibitors, primary screen, biochemical, fluorescence polarization, NIH Clinical Collection (AID 743270; call rule not given here); settings: NS3 helicase binding to Cy5-dT15 DNA, stronger effect = higher value, concentration not given here
[4] = target: Single-stranded DNA-binding protein (Escherichia coli (strain K12)) (UniProt P0AGE0); assay: E. coli SSB displacement from DNA, counter-screen for HCV NS3 helicase inhibitor project, biochemical, fluorescence polarization, NIH Clinical Collection (AID 743271; in the data active = inhibition above about 28%); settings: stronger effect = higher value, concentration not given here
[5] = fluorescence interference in NS3h assay format, artefact control for HCV NS3 helicase inhibitor project, biochemical, NIH Clinical Collection (AID 743272; call rule not given here;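 note: HCV NS3 helicase with a Cy5 labelled single stranded DNA probe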); settings: fluorescence interference counterscreen, stronger effect = lower value
[6] = sensitizers of A549 cells to miR-34 induction, primary screen, imaging, A549 dox-inducible miR-34, nuclei and caspase counts (AID 1347080;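 active = compounds whose cell count with miR-34 switched on is under 0.7 times the count with it off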); settings: A549 miR-34 inducible, Hoechst nuclei count, 48 h
[7] = survival rescue of mitochondrial mutant cells in low glucose, primary screen, MELAS cybrids, Rieske KO mouse fibroblasts, CellTiter-Glo (AID 1508586;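 active = mean z-score across replicates of 1.96 or higher in either the MELAS or the Rieske mutant cell line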;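 note: z relative to plate mean and SD of compound and empty wells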)
[8] = viability rescue of complex I mutant cybrids, primary screen, cell-based, galactose medium, ATP luminescence (AID 1645843;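 active = z-score of at least 1.8 in each of two replicates, scored against plate mean and spread of sample wells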;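 note: positive z means more ATP and so rescue of galactose-driven cybrid death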); settings: complex I mutant cybrid cells, 72 h, stronger effect = higher value
F380Y = assay: modulators of BK channel variants, profiling panel, selectivity assay, cell-based, U2OS BacMam, thallium flux, beta subunits (AID 1259406); settings: at 30 µM;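 note: initial slope of Thallos dye fluorescence rise after thallium is added; log ratio against the mean of 0.3% DMSO vehicle wells on the same plate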
F380Y/beta1 = assay: as above; settings: at 30 µM
F380Y/beta2Delta = assay: as above; settings: at 30 µM
F380Y/beta4 = assay: as above; settings: at 30 µM
[9] = target: Calcium-activated potassium channel subunit alpha-1 (Homo sapiens) + Leucine-rich repeat-containing protein 26 (Homo sapiens) (UniProt Q12791+Q2I0M4); assay: as above; settings: F380Y/Slo1WT/gamma1, at 30 µM
R275C = assay: as above; settings: at 30 µM
R275C/beta1 = assay: as above; settings: at 30 µM
R275C/beta2Delta = assay: as above; settings: at 30 µM
R275C/beta4 = assay: as above; settings: at 30 µM
R275C/Slo1WT/beta2 = assay: as above; settings: at 30 µM
[10] = test system: Neuropilin-2 / VEGF-C interaction (human); assay: inhibitors of NRP2–VEGF-C binding, biochemical, microplate binding format, z-score (AID 743281; call rule not given here); settings: microplate NRP2/VEGF-C binding assay; stronger effect = lower value
[11] = modulation of C. elegans fzo-1 (AID 1259413; call rule not given here;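 note: fzo-1 mutant C. elegans worms in liquid wells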); settings: C. elegans fzo-1 modulator screen, mean read-out; stronger effect = higher value
[12] = stronger effect = lower value, cell number ratio, induced over uninduced
[13] = measured here: relative caspase fold change +Dox/-Dox
[14] = measured here: total cells with miR-34 induction, stronger effect = lower value
[15] = measured here: total cells without miR-34 induction
[16] = MELAS cybrid survival, CellTiter-Glo 48 h, stronger effect = higher value
[17] = Rieske KO mouse fibroblast survival, CellTiter-Glo 72 h

Calcium-activated potassium channel subunit alpha-1 (Homo sapiens) + Leucine-rich repeat-containing protein 26 (Homo sapiens), sequence (Q2I0M4 whole entry, looked up, one chain of several): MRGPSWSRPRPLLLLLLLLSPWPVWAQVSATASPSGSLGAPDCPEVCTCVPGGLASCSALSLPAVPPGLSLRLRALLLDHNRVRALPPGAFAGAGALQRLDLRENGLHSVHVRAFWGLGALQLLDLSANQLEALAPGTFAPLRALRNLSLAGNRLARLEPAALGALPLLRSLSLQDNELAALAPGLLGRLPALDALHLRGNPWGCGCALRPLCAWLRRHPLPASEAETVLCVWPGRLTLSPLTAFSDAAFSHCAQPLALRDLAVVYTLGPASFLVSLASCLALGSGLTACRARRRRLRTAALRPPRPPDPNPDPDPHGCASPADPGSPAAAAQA

With Fc1ccc(C2CCNCC2COc2ccc3c(c2)OCO3)cc1 (centres undefined) the parasite load remaining [1] was -4.52% (inactive), the viability [1] was 0.26% and the fluorescence ratio [2] was 1 (inactive). The inhibition [3] was -15% (inactive), the inhibition [4] was 3.34% (inactive) and the fluorescence ratio [5] was 0.83 (inactive). The fold change [6, 12] was 0.992 (inactive) and 1.04 (inactive) and 0.943 (inactive), the fold change [6, 13] was 1.42 and 1.09 and 2.45 and the cell count [6, 14] was 5960 and 7070 and 8540. For the same compound, the cell count [6, 15] was 6000 and 6830 and 9050, the z-score [7, 16] was -1.22 (inactive) and the z-score [7, 17] was 0.964. The z-score [8] was -0.98 (inactive) and -1.43 (inactive), the log fold change Tl+ flux (F380Y) was 0.146 (active) and the log fold change Tl+ flux (F380Y/beta1) was 0.116 (inactive). The log fold change Tl+ flux (F380Y/beta2Delta) was 0.246 (active), the log fold change Tl+ flux (F380Y/beta4) was 0.274 (active) and the log fold change Tl+ flux [9] was 0.0579 (inactive). For the same compound, the log fold change Tl+ flux (R275C) was 0.0588 (inactive), the log fold change Tl+ flux (R275C/beta1) was 0.254 (active) and the log fold change Tl+ flux (R275C/beta2Delta) was 0.126 (active). The log fold change Tl+ flux (R275C/beta4) was 0.218 (active) and the log fold change Tl+ flux (R275C/Slo1WT/beta2) was -0.0537 (inactive).
In the case of Nc1ncnc2c1ncn2[C@@H]1O[C@H](CO)C[C@@H]1O, the parasite load remaining [1] is reported as 137% (inactive), the viability [1] is reported as 93.2% and the fluorescence ratio [2] is reported as 0.96 (inactive). For the same compound, the inhibition [3] was -2.77% (inactive), the inhibition [4] was 2.21% (inactive) and the fluorescence ratio [5] was 0.87 (inactive). The z-score [10] was -0.398 (inactive), the mean signal [11] was 230 (inactive) and the log fold change Tl+ flux (F380Y) was 0.0402 (inactive). The log fold change Tl+ flux (F380Y/beta1) was 0.0107 (inactive), the log fold change Tl+ flux (F380Y/beta2Delta) was -0.0103 (inactive) and the log fold change Tl+ flux (F380Y/beta4) was 0.0334 (inactive). The log fold change Tl+ flux [9] was 0.00963 (inactive), the log fold change Tl+ flux (R275C) was -0.0453 (inactive) and the log fold change Tl+ flux (R275C/beta1) was -0.0213 (inactive). For the same compound, the log fold change Tl+ flux (R275C/beta2Delta) was 0.0189 (inactive), the log fold change Tl+ flux (R275C/beta4) was -0.00206 (inactive) and the log fold change Tl+ flux (R275C/Slo1WT/beta2) was 0.0268 (inactive).
With O=c1[nH]c2ccccc2c2ccccc12 the fold change [6, 12] was 0.926 (inactive) and 0.97 (inactive), the fold change [6, 13] was 0.939 and 0.926 and the cell count [6, 14] was 7660 and 2830. For the same compound, the cell count [6, 15] was 8280 and 2920, the z-score [8] was 0.885 (inactive) and the log fold change Tl+ flux (F380Y) was 0.027 (inactive). For the same compound, the log fold change Tl+ flux (F380Y/beta1) was 0.0377 (inactive), the log fold change Tl+ flux (F380Y/beta2Delta) was 0.0285 (inactive) and the log fold change Tl+ flux (F380Y/beta4) was 0.0704 (inactive). For the same compound, the log fold change Tl+ flux [9] was -0.0148 (inactive), the log fold change Tl+ flux (R275C) was 0.0279 (inactive) and the log fold change Tl+ flux (R275C/beta1) was -0.057 (inactive). The log fold change Tl+ flux (R275C/beta2Delta) was 0.0385 (inactive), the log fold change Tl+ flux (R275C/beta4) was -0.0579 (inactive) and the log fold change Tl+ flux (R275C/Slo1WT/beta2) was -0.0287 (inactive).
With C=C1/C(=C\C=C2/CCC[C@]3(C)[C@@H]([C@H](C)/C=C/[C@@H](O)C4CC4)CC[C@@H]23)C[C@@H](O)C[C@@H]1O the parasite load remaining [1] was 78.1% (inactive) and 40.9% (inactive), the viability [1] was 69.5% and 101% and the fluorescence ratio [2] was 0.98 (inactive). For the same compound, the inhibition [3] was -1.98% (inactive), the inhibition [4] was 2.98% (inactive) and the fluorescence ratio [5] was 0.97 (inactive). The fold change [6, 12] was 1.11 (inactive) and 0.946 (inactive), the fold change [6, 13] was 1.34 and 1.48 and the cell count [6, 14] was 6690 and 9180. For the same compound, the cell count [6, 15] was 6000 and 9710, the z-score [7, 16] was 0.67 (inactive) and -0.148 (inactive) and the z-score [7, 17] was -0.0393 and -0.0428. The z-score [8] was -0.655 (inactive) and -0.545 (inactive), the log fold change Tl+ flux (F380Y) was 0.0327 (inactive) and the log fold change Tl+ flux (F380Y/beta1) was 0.217 (active). For the same compound, the log fold change Tl+ flux (F380Y/beta2Delta) was 0.0454 (inactive), the log fold change Tl+ flux (F380Y/beta4) was 0.0579 (inactive) and the log fold change Tl+ flux [9] was 0.0831 (inactive). For the same compound, the log fold change Tl+ flux (R275C) was -0.0334 (inactive), the log fold change Tl+ flux (R275C/beta1) was 0.143 (active) and the log fold change Tl+ flux (R275C/beta2Delta) was -0.0353 (inactive). The log fold change Tl+ flux (R275C/beta4) was 0.0276 (inactive) and the log fold change Tl+ flux (R275C/Slo1WT/beta2) was 0.00965 (inactive).
